Measured values reported in the supplement of paper PMC7595190.

Test system: MV4-11
Test: CellTox Green cytotoxicity fluorescence relative to DMSO vehicle (fold of vehicle RFU); higher = more cell death (loss of membrane integrity), active = 2 or more
Procedure: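 Paediatric AML cell lines (MV4-11, CMK, Kasumi-1; 4x10^4 cells/well, 96-well) treated with single compounds from the Selleckchem apoptosis library at 0.01, 0.1 and 1 µM. Cytotoxicity was read with CellTox Green (RFU, Ex 485/Em 520) at 24, 48 and 72 h and normalised to the 0.1% DMSO vehicle. Normalised RFU >= 2 was taken as a successful, cell-killing treatment.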

Measured: CellTox Green cytotoxicity fluorescence

CN1CCN(CCCNc2ncc(Cl)c(-c3cc4c(C(=O)NC5CC5)cccc4s3)n2)CC1
inactive: 0.01 µM, 24 h 0.979 | 0.01 µM, 48 h 0.976 | 0.01 µM, 72 h 0.987 | 0.1 µM, 24 h 0.956 | 0.1 µM, 48 h 0.966 | 0.1 µM, 72 h 0.965 | 1 µM, 24 h 0.903 | 1 µM, 48 h 0.93 | 1 µM, 72 h 0.926

O=C(NS(=O)(=O)c1ccc(Br)s1)c1ccc(Cl)cc1Cl [Tasisulam]
inactive: 0.01 µM, 24 h 0.957 | 0.01 µM, 48 h 0.955 | 0.01 µM, 72 h 0.954 | 0.1 µM, 24 h 0.99 | 0.1 µM, 48 h 0.984 | 0.1 µM, 72 h 0.992 | 1 µM, 24 h 1 | 1 µM, 48 h 0.989 | 1 µM, 72 h 1

C=CC(=O)N1CC(=Cc2ccc([N+](=O)[O-])cc2)C(=O)C(=Cc2ccc([N+](=O)[O-])cc2)C1
inactive: 0.01 µM, 24 h 0.967 | 0.01 µM, 48 h 0.965 | 0.01 µM, 72 h 0.983 | 0.1 µM, 24 h 1.11 | 0.1 µM, 48 h 1.66 | 0.1 µM, 72 h 1.78 | 1 µM, 24 h 1.68 | 1 µM, 72 h 1.92
active: 1 µM, 48 h 2.12

CCCCC(C=O)NC(=O)C(CC(C)C)NC(=O)C(CC(C)C)NC(C)=O (stereo not given)
inactive: 0.01 µM, 24 h 0.985 | 0.01 µM, 48 h 1.01 | 0.01 µM, 72 h 1.01 | 0.1 µM, 24 h 1.01 | 0.1 µM, 48 h 1.02 | 0.1 µM, 72 h 1.01 | 1 µM, 24 h 1.16
active: 1 µM, 48 h 2.16 | 1 µM, 72 h 2.42

N#CC(=Cc1ccc(-c2cc(Cl)ccc2Cl)o1)C(=O)Nc1cccc2ncccc12
inactive: 0.01 µM, 24 h 1.01 | 0.01 µM, 48 h 0.987 | 0.01 µM, 72 h 0.982 | 0.1 µM, 24 h 0.998 | 0.1 µM, 48 h 0.992 | 0.1 µM, 72 h 1.01 | 1 µM, 24 h 0.969 | 1 µM, 48 h 0.985 | 1 µM, 72 h 0.984
